PubChem BioAssay (NCI)
The panel holds about 79,000 compounds, 15% with a hit somewhere; the sample as a whole holds those more often. Active and inactive are the calls of the source. Rule as the data show it: active = growth inhibition above about 70%; inactive = the rest.

Assay: NCI Yeast Anticancer Drug Screen. Data for the mlh1 rad18 strain (AID 175)
Details: S. cerevisiae mlh1 rad18 strain growth inhibition; at 50.0 µM (retest, dose inferred, filed as 5.0); stronger effect = higher value
How it was run: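 Genetically defined yeast (DNA repair-deficient) exposed to compounds; growth inhibition determined relative to vehicle.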

Row | SMILES | growth inhibition
1 | CC(OC(=O)Nc1cccc(Cl)c1)c1ccccc1 (centres undefined) | 99% (active)
2 | O=C(O)/C=C/c1c2ccccc2cc2ccccc12 | 97% (active)
3 | Cc1c[nH]c2c(O)cc3c(c12)[C@H](CCl)CN3C(=O)c1cc2cc(NC(=O)Nc3ccc4[nH]c(C(=O)N5C[C@@H](CCl)c6c5cc(O)c5[nH]cc(C)c65)cc4c3)ccc2[nH]1 | 86% (active)
4 | Cc1ccc(S(=O)(=O)OC(C=O)C(O)C(O)COC(c2ccccc2)(c2ccccc2)c2ccccc2)cc1 (centres undefined) | 99% (active)
5 | COc1cc2c(cc1C(C)C)CCC1C(C)(C#N)CCCC21C (centres undefined) | -29% (inactive)
6 | Fc1ccc(NC(=S)SCc2ccc(Cl)c(Cl)c2)c(F)c1 | 95% (active)
7 | COC(=O)/C=C(\NC1CC(OC2C[C@](O)(C(C)=O)Cc3c(O)c4c(c(O)c32)C(=O)c2c(OC)cccc2C4=O)OC(C)C1O)C(=O)OC (some centres undefined) | 98% (active)
8 | O=C1CSC(=S)N1c1ccc(F)cc1F | 89% (active)
9 | CS(=O)(=O)OCCN(CCOS(C)(=O)=O)c1ccc(C=Nc2ccc3ccccc3c2)c(Cl)c1 | 34% (inactive)
10 | CN(C)C(=O)Nc1ccc(Cc2ccc(NC(=O)N(C)C)cc2)cc1 | -56% (inactive)
11 | O=c1c(Cl)c(Cl)c(=O)c2sc3cc(Cl)ccc3[nH]c1=2 | 59% (inactive)
12 | O=S(=O)(O)C(O)c1ccc2ccc3cccc4ccc1c2c34 (centres undefined) | 95% (active)
13 | N#Cc1cc([N+](=O)[O-])ccc1NC(=O)/C(=N/N)C(C(=O)c1ccc(Cl)c(Cl)c1)C1OC(=O)c2ccccc21 (centres undefined) | 5% (inactive)
14 | O=C(Nc1ccc(Cl)c(Cl)c1Cl)Oc1c(Cl)c(Cl)c(Cl)c(Cl)c1Cl | 99% (active)
15 | O=[N+]([O-])c1cc(Cl)cc2c1nc(NCCO)c1ccccc12 | 93% (active)
16 | CCNc1nc(C(F)(F)F)nc2nc[nH]c12 | -9% (inactive)
17 | CC1CCN(CCOC(=O)C(c2ccccc2)C2C=CCCC2)C1 (centres undefined) | 75% (active)
18 | CCOC(=O)c1c(N)sc2c1CCCCC2 | -88% (inactive)
19 | CC(C(O)Cc1ccccc1)N(C)N=Nc1ccc([N+](=O)[O-])cc1 (centres undefined) | 89% (active)
20 | O=[N+]([O-])c1ccc(/C=c2\sc3scc(-c4ccc([N+](=O)[O-])cc4)[n+]3\c2=C/c2ccc([N+](=O)[O-])cc2)cc1 | 99% (active)
21 | Oc1cc(C(c2ccccc2)c2ccccc2)c2ccccc2c1O | 1% (inactive)
22 | CC1=CC2OC3CC4OC(=O)/C=C/C=C/C(C(C)O)OCC(=O)C(C)CC(=O)OCC2(CC1)C4(C)C31CO1 (centres undefined) | 99% (active)
23 | CC(NNC(=S)N1CCCCCC1)c1cc2ccccc2cn1 (centres undefined) | 95% (active)
24 | CC(C)C1=CC23CCC4C(C)(C(=O)O)CCCC4(C)C2CC1C1C(=O)C=CC(=O)C13 (centres undefined) | 97% (active)
